From PubChem BioAssay (NCI)
About 83,000 compounds went through this panel and 20% of them were active in at least one assay; those are over-represented in the sample as a whole.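 How to read the values: 0–100, growth inhibition (40 = 60% inhibited); 0, no net growth; -100 to 0, cell death (-40 = 40% of starting cells died; -100 = all dead).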 Active and inactive are the calls of the source. How the source made its calls: active means growth percent below 10; inactive means the rest.

Key:
Test in all cases: NCI-60 one-dose screen, 48 h (100 = growth as untreated, 0 = no growth, -100 = all killed)
Conditions in all cases: 10 µM unless noted
[1] = tested on: NCI-H23 lung
[2] = tested on: NCI-H226 lung
[3] = tested on: NCI-H322M lung
[4] = tested on: HOP-62 NSCLC
[5] = tested on: NCI-H460 lung
[6] = tested on: HOP-92 NSCLC
[7] = tested on: NCI-H522 lung
[8] = tested on: 786-0 renal
[9] = tested on: COLO 205 colon
[10] = tested on: A549/ATCC NSCLC

Measured: growth

O=C(NNc1nc2cc(F)c(F)cc2n2cccc12)c1ncccn1
inactive: [1] 20.3% | [2] 14% | [3] 28.7% | [4] 19.9% | [5] 10.6% | [6] 68.1% | [7] 13.7% | [9] 20.5%
active: [8] 8.17%

Cc1cc(Cl)cc(NS(=O)(=O)c2ccc(-c3cnc(C4CC4)o3)cc2)c1
active: [9] 2.78%
inactive: [1] 35.7% | [2] 60.5% | [3] 46.7% | [4] 41.7% | [5] 16.2% | [6] 66.5% | [7] 17.9% | [10] 31.8% | [8] 49.4%

O=S(=O)(Nc1ccc2c(c1)OC(F)(F)O2)c1ccc(-c2cnc(C3CC3)o2)cc1
inactive: [1] 55.2% | [2] 60.8% | [3] 83.3% | [4] 35.9% | [5] 17.3% | [6] 66.7% | [7] 43.2% | [8] 47.2% | [9] 47.4%

CCNC(=O)Oc1ccc(/C(=C(/C)c2ccccc2)c2ccc(OCCN3CCCC3)cc2)cc1
inactive: [1] 74.6% | [2] 96.6% | [3] 93.2% | [4] 89.9% | [5] 76.2% | [6] 61.9% | [7] 83.3% | [8] 36.7% | [9] 75.5%

Clc1ccc(-c2nc3ccc(/C(=N\N=C\c4ccccc4)c4ccccc4)cc3[nH]2)cc1
inactive: [1] 95% | [2] 82.4% | [3] 92.4% | [4] 111% | [5] 92.5% | [6] 96.3% | [7] 76.4% | [10] 81% | [8] 84.3% | [9] 73.1%

CS(=O)(=O)c1nccc(-c2c(-c3ccc(F)c(OCc4ccccc4)c3)nc3sccn23)n1
active: [6] -5.33%
inactive: [1] 98.4% | [2] 82.1% | [3] 22.3% | [4] 105% | [5] 43.5% | [7] 74.1% | [8] 80.5% | [9] 106%

CC(C)(C)n1nnnc1C(Nc1nccs1)c1cc2cccc3ccc4cccc1c4c32 (configuration not stated)
inactive: [1] 100% | [3] 95.5% | [4] 84.9% | [5] 99.8% | [6] 103% | [7] 100% | [8] 107% | [9] 104%
active: [2] -13%

CN1CCN(c2nc(-c3cnc4ccccc4n3)cc3ccccc23)CC1
inactive: [1] 90.9% | [2] 99.9% | [3] 96.7% | [4] 95.9% | [5] 41.3% | [6] 17.3% | [7] 86.9% | [8] 56.4%

O=C(COc1cccc2cccnc12)Nc1ccc(C(=O)/C=C/c2ccc(Cl)cc2)cc1
inactive: [1] 89.2% | [2] 94.6% | [3] 99.1% | [4] 108% | [5] 102% | [6] 108% | [7] 85.2% | [8] 99% | [9] 108%

Cc1nc(-c2cc3ccccc3c(N3CCN(C)CC3)n2)cs1
inactive: [1] 99.9% | [2] 101% | [3] 106% | [4] 98.1% | [5] 103% | [6] 61.1% | [7] 94% | [8] 93.2% | [9] 88.5%

Cc1nn(-c2ccccc2)c2nc(CCl)[nH]c(=O)c12
active: [8] 4.55%
inactive: [1] 98.8% | [2] 111% | [3] 103% | [4] 98.3% | [5] 102% | [6] 117% | [7] 89.8% | [9] 110%

CS(=O)(=O)c1nccc(-c2c(-c3ccc(F)c(OCc4ccc(F)cc4)c3)nc3sccn23)n1
inactive: [1] 99.2% | [2] 83.7% | [4] 68.3% | [5] 10.3% | [6] 23% | [7] 53.9% | [8] 95.1% | [9] 109%
active: [3] -78.2%

CCN1CCN(Cc2ccc(C(=O)Nc3nc4ccc(Oc5ccnc(C(=O)NC)c5)cc4s3)cc2C(F)(F)F)CC1
inactive: [1] 42% | [2] 76.3% | [3] 66.1% | [4] 63.9% | [5] 26.2% | [6] 37.4% | [7] 58.9% | [8] 39.5%
active: [9] -43%

O=C(NNc1nc2cc(F)cc(F)c2n2cccc12)c1ncccn1
inactive: [1] 11.2% | [3] 25.5% | [4] 19.7% | [6] 61.2% | [9] 16.9%
active: [2] -2.14% | [5] 6% | [7] -2.87% | [8] 0.547%

COc1cc(O)c2c(c1)[C@H]1O[C@@H]1C[C@H](O)[C@H](O)C(=O)/C=C\C[C@H](C)OC2=O
active: [6] -8.48% | [7] 4.82% | [9] 9.13%
inactive: [1] 25.7% | [2] 37.9% | [3] 85.7% | [4] 68.7% | [5] 68.1% | [8] 66%

O=c1c2c(O)cccc2oc2c3c(cc(O)c12)O[C@H]1OC=C[C@@H]31
inactive: [1] 59.9% | [2] 88.7% | [3] 88.4% | [4] 82.4% | [5] 73.5% | [6] 88.7% | [7] 79.9% | [8] 98.9% | [9] 75.1%

Cc1cn(-c2cc(NC(=O)c3cncc(C#Cc4cnc5ccc(OCCCS(C)(=O)=O)nn45)c3)cc(C(F)(F)F)c2)cn1
active: [1] -5.32% | [2] 4.42% | [6] -34.5% | [7] 3.59% | [9] -30.3%
inactive: [3] 24.4% | [4] 25.5% | [5] 18.6% | [10] 48% | [8] 12.4%

c1ccc(-c2n(Cc3ccc4ccccc4c3)c3c4ccccc4c4ccccc4c3[n+]2Cc2ccc3ccccc3c2)cc1
active: [1] -79.9% | [2] -74% | [3] -80.1% | [4] -69.2% | [5] -62.9% | [6] -77% | [7] -74.9% | [8] -67% | [9] -59.5%

CS(=O)(=O)c1nccc(-c2c(-c3ccc(F)c(OCCc4ccccc4)c3)nc3sccn23)n1
inactive: [1] 100% | [2] 89.2% | [4] 103% | [5] 28.8% | [6] 50.1% | [8] 98.2% | [9] 112%
active: [3] -26.9% | [7] -12.5%

COc1cc(CNC(=O)/C=C/c2ccccc2)ccc1OCC(=O)NO
inactive: [1] 103% | [2] 97.4% | [3] 103% | [4] 102% | [5] 109% | [6] 98.4% | [7] 89.9% | [8] 103% | [9] 102%

COc1ccc(-c2nc(SCCC(C)C)nc(N/N=C\c3ccc(O)cc3)c2C#N)cc1
inactive: [1] 36.3% | [2] 97.3% | [3] 82.7% | [4] 61.9% | [5] 10.9% | [6] 67.7% | [7] 87.7% | [10] 60.2% | [8] 34% | [9] 106%

COc1ccc(-c2oc3cc(O)cc(O)c3c(=O)c2OC)cc1O
inactive: [1] 25.7% | [2] 73.6% | [3] 41.2% | [4] 29.1% | [6] 41.2% | [8] 38.8% | [9] 91.4%
active: [5] 8.84% | [7] -21%

CCCC(=O)NC(c1cccnc1)c1cc(Cl)c2cccnc2c1O (configuration not stated)
inactive: [1] 44.7% | [2] 48.9% | [3] 47.1% | [4] 32.2% | [5] 25.3% | [7] 16.8% | [8] 50.9% | [9] 30.8%
active: [6] -5.51%

O=S(=O)(Nc1cc(Cl)c(F)c(Cl)c1)c1ccc(-c2cnc(C3CC3)o2)cc1
inactive: [1] 45.3% | [2] 49.4% | [3] 49.9% | [4] 36.2% | [5] 16.5% | [6] 63% | [7] 32.8% | [8] 43.5%
active: [9] 8.82%

C=C1C(=O)O[C@@H]2/C=C(/C)C3=CC(=O)[C@@](C)(C[C@H](OC(=O)/C(C)=C\C)[C@@H]12)O3
inactive: [2] 34.5% | [3] 89.1% | [4] 82.4% | [5] 27.2%
active: [1] 6.39% | [6] -11.8% | [7] -82.3% | [8] -56.5% | [9] -52.1%

CS(=O)(=O)c1ccc2c(c1)c1c(n2S(=O)(=O)c2ccc(Cl)cc2)CCCC1
inactive: [1] 36.3% | [2] 53.6% | [3] 49.1% | [4] 38.5% | [6] 32.7% | [10] 48.7% | [8] 40.4%
active: [5] 9.54% | [7] -44.5% | [9] -36.3%

COc1ccc2c(c1)c(-c1nnc(N)nc1-c1cn(C)c3ccccc13)cn2C
inactive: [1] 92.4% | [2] 86.5% | [3] 90.4% | [4] 89.1% | [5] 99.5% | [6] 97.9% | [7] 85% | [8] 90.7% | [9] 104%

O=C1NC(=O)c2c1c1c3ccccc3ccc1c1[nH]c3ccccc3c21
active: [4] 1.2% | [5] 6.41%
inactive: [1] 15.8% | [2] 12.2% | [3] 19.4% | [6] 35.9% | [7] 11.3% | [10] 23.5% | [8] 18.6% | [9] 28.8%
